A short description of this assay: qHTS drug screen for cell cycle checkpoint inhibitors in PARPi-resistant BRCA-mutant ovarian cancer cell lines. (AID 1963452). Particulars: PEO1/OlaR viability, CellTiter-Glo luminescence, 96 h, stronger effect = lower value. The text has this: Women's Malignancies Branch, Center for Cancer Research (CCR),
National Cancer Institute (NCI), National Institutes of Health (NIH), Bethesda, MD
Poly (ADP-ribose) polymerase inhibitors (PARPis) have changed the treatment paradigm in breast cancer gene (BRCA) - mutant high-grade serous ovarian carcinoma (HGSC). However, most patients eventually develop resistance to PARPis, highlighting an unmet need for improved therapeutic strategies. Using high-throughput drug screens, we identified ataxia telangiectasia and rad3-related protein/checkpoint kinase 1 (CHK1) pathway inhibitors as cytotoxic and further validated the activity of the CHK1 inhibitor (CHK1i) prexasertib in PARPi-sensitive and -resistant BRCA-mutant HGSC cells and xenograft mouse models. CHK1i monotherapy induced DNA damage, apoptosis, and tumor size reduction. We then conducted a phase 2 study (NCT02203513) of prexasertib in patients with BRCA-mutant HGSC. The treatment was well tolerated but yielded an objective response rate of 6% (1 of 17; one partial response) in patients with previous PARPi treatment. […] BRCA reversion mutation in previously PARPi-treated BRCA-mutant patients was not associated with resistance to CHK1i.
Among others, 1082 oncology drugs, both approved and investigational, were prioritized based on their status in clinical trial development. […] Drugs with average Z-AUC values less than -1.0 in all three cell lines were classified as "hits" resulting in 151 oncology drug hits. The screen also confirmed cross-resistance between olaparib and other PARPis (rucaparib, niraparib, and talazoparib) in PARPi-resistant PEO1/OlaR and PEO4.
[1] G. L. Lin, K. M. Wilson, M. Ceribelli, B. Z. Stanton, P. J. Woo, S. Kreimer, E. Y. Qin, X. Zhang, J. Lennon, S. Nagaraja, P. J. Morris, M. Quezada, S. M. Gillespie, D. Y. Duveau, A. M. Michalowski, P. Shinn, R. Guha, M. Ferrer, C. Klumpp-Thomas, S. Michael, C. McKnight, P. Minhas, Z. Itkin, E. H. Raabe, L. Chen, R. Ghanem, A. C. Geraghty, L. Ni, K. I. Andreasson, N. A. Vitanza, K. E.Warren, C. J. Thomas, M. Monje, Therapeutic strategies for diffuse midline glioma from high-throughput combination drug screening. Sci. Transl. Med. 11, (2019).
[2] T. M. Yamamoto, A. McMellen, Z. L. Watson, J. Aguilera, R. Ferguson, E. Nurmemmedov, T. Thakar, G. L. Moldovan, H. Kim, D. M. Cittelly, A. M. Joglar, E. P. Brennecke, H. Wilson, K. Behbakht, M. J. Sikora, B. G. Bitler, Activation of Wnt signaling promotes olaparib resistant ovarian cancer. Mol. Carcinog. 58, 1770 - 1782 (2019).
PROTOCOL TABLE (as described by Inglese J, Shamu CE and Guy RK. 2007)
SEQUENCE No. (e.g., 1, 2, 3, etc.); […] (e.g., Cells, Incubation, Reagent, etc.); VALUE; DESCRIPTION.
1; Compounds; 20nL; 1536-well white tissue culture-treated plates.
2; Cells; 5 uL; PEO1, PEO4, and PEO1/OlaR cells at 600 cells per well.
3; Incubation; 96 hr; 37C, 95% humidity, 5% CO2.
4; Reagent; 3 uL; CellTiter-Glo (Promega).
5; Incubation; 15 min; room temperature.
6; Detection; Luminescence, PHERAstar (BMG Labtech) plate reader.
NOTES (numbers refer to Sequence numbers above)
1. MIPE 5.0 compounds were acoustically dispensed by Echo Acoustic Liquid Handler (Beckman Coulter Life Sciences). Each compound was plated at an 11-point concentration range with 1:3 dilution. Bortezomib, a proteasome inhibitor (final concentration, 20 uM), was used as a positive.
2. PEO1, PEO4, and PEO1/OlaR were trypsinized and dispensed in 5 uLof growth medium using a Multidrop Combi dispenser at a density of 600 cells per well to allow compounds to be present during the exponential growth phase.
3. Plates were incubated for 96 hours at standard incubator conditions and covered by a stainless steel gasketed lid to prevent evaporation.
4. Three microliters of CellTiter-Glo (Promega) were added to each well.
5. Plates were incubated at room temperature for 15 min with a stainless-steel lid in place.
6. Luminescence readings were taken using PHERAstar (BMG Labtech). […]

The mark [1] stands for this setting: measured here: PEO1 parental Z-AUC.

Where “and” joins values, the source holds several entries; their conditions need not be identical. Equal entries are not always repeated. Calls of active or inactive are those of the source. The call rests on the fitted dose curve.

On to `CC(=O)[C@]1(O)Cc2c(O)c3c(c(O)c2[C@@H](O[C@H]2C[C@H](N)[C@H](O)[C@H](C)O2)C1)C(=O)c1ccccc1C3=O`, for which the Z-AUC was -0.489 (inactive). Further, the Z-AUC under setting [1] is -0.953. In addition, where the note is “measured here: PEO4 Z-AUC”, the Z-AUC is -0.26.

As for `CCCN(CCC)C(=O)C(CCC(=O)O)NC(=O)c1ccccc1` (centres undefined), the Z-AUC was 0.987 (inactive). For the same compound, the Z-AUC under setting [1] is 0.633. For the same compound, the Z-AUC (measured here: PEO4 Z-AUC) is 0.925.

Consider `COc1ccc2c(c1OC)C(=O)O[C@@H]2[C@H]1c2c(cc3c(c2OC)OCO3)CCN1C`, for which the Z-AUC is 0.757 (inactive). Besides, the Z-AUC under setting [1] is 0.922. For the same compound, the Z-AUC (measured here: PEO4 Z-AUC) was 0.499.

Consider `CC(C)COCC(CN(Cc1ccccc1)c1ccccc1)N1CCCC1` (centres undefined), for which the Z-AUC is 1.09 (inactive). In addition, the Z-AUC under setting [1] stood at 0.789. Under “measured here: PEO4 Z-AUC”, the Z-AUC is 0.389.

As for `COc1ccc([C@@H]2Sc3ccccc3N(CCN(C)C)C(=O)[C@@H]2OC(C)=O)cc1`, the Z-AUC was 1.43 (inactive). Besides, the Z-AUC under setting [1] turned out to be 0.963. Also, for the setting “measured here: PEO4 Z-AUC”, the Z-AUC was 0.74.

As to `Nc1ncn([C@@H]2O[C@H](CO)[C@@H](O)[C@H]2O)c(=O)n1`, the Z-AUC is 1.1 (inactive). In addition, under setting [1], the Z-AUC amounted to 0.0153. Moreover, where the note is “measured here: PEO4 Z-AUC”, the Z-AUC is -0.332.

On to `NC(=O)c1ncn([C@@H]2O[C@H](CO)[C@@H](O)[C@H]2O)c1O`, for which the Z-AUC is 1.15 (inactive) and 0.284 (inactive). The Z-AUC under setting [1] was 0.935 and 0.686. Moreover, where the note is “measured here: PEO4 Z-AUC”, the Z-AUC was 1.08 and 0.519.

Take `Cc1cc(C)c(/C=C2\C(=O)Nc3ccccc32)[nH]1`: the Z-AUC is 0.918 (inactive). Under setting [1], the Z-AUC turned out to be 0.596. Moreover, the Z-AUC (measured here: PEO4 Z-AUC) was 0.161.

(Values after PubChem BioAssay (NCATS).)
